Assay [1] can be described thus: Primary fluorescence-based thiol-reactive (MSTI) qHTS assay for identification of artifact compounds. (AID 1845221).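 For activity change, negative = thiol reactive: series mostly up to about 54 µM; thiol-reactive compounds lower the probe fluorescence signal.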 Note: nearly all actives have a fitted effect of over 65% in size. Note: potency is the fitted concentration of half-maximal effect. The method in brief:
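Probe: MSTI 4 uM, PBS pH 7.4, 2% DMSO. Incubation 1 h, RT, light-protected. Readout fluorescence 525/598 nm.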
Background: In qHTS, concentration-response curves come from the screen itself.

The subject of assay [2] is Nanoluciferase (engineered Oplophorus gracilirostris luciferase). Kind of assay: Primary Nanoluciferase (NLuc) qHTS assay for identification of artifact compounds. (AID 1845222).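 Note: NLuc secreted into diluted conditioned medium of S16 cells; series mostly up to about 54 µM; 0% = DMSO and -100% = no enzyme.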 The method in brief: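 Using secreted nanoluciferase in S16 culture medium (0.22 um filtered, 1:55 dilution), compounds were preincubated 15 min at RT. Signal was generated with Nano-Glo reagent (1:100) over 5 min.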

A short description of assay [3]: Primary redox qHTS assay for identification of artifact compounds. (AID 1845223).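 Note: 0% = DMSO and 100% = reference compound.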 In short, it runs like this: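 Amplex Red (25 uM) and HRP (250 mU/mL) in HBSS, with compounds for 15 min, then 250 uM DTT for 30 min, room temperature, dark. Fluorescence 525/598 nm read; normalized to DMSO and 10 uM DA3003; Hill fit.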

This is an account of results in PubChem BioAssay (NCATS).

Molecules are shown by their SMILES. Unmarked numbers belong to inactive results. Inconclusive results are not listed. Active and inactive are the calls of the source. Calls come from the whole dose curve; as a rule, active = well fitted curve in the direction sought with a large enough effect; inconclusive = small, poorly fitted or top-dose-only effect, or another doubt; inactive = no such curve, though single readings can be large; an effect the other way counts as inactive or inconclusive.

Turning to `Cc1cc(O)cc(Oc2cc(C)c(C(=O)O)c(O)c2)c1`, the Potency in assay [1] is 3.36 µM (active). Moreover, the Potency result in assay [2] was “inactive”.
Taken in the same sequence, the figures for `C=CCc1ccc(O[C@@H]2O[C@H](CO)[C@@H](O)[C@H](O)[C@H]2O)c(OC)c1` were 7.36 µM (active) and “inactive”.
Consider `CC(=O)OC1C(O)CC(O[C@@H]2O[C@H](CO)[C@@H](O)[C@H](O)[C@H]2O)C2CCC3C(=O)OC(c4ccoc4)CC3(C)C21` (stereo not given in full), for which the Potency result in assay [1], in assay [2] and in assay [3] was “inactive” throughout.
For the compound `C[C@@H]1C/C=C/C=C\C=C\C=C\[C@H](O[C@@H]2O[C@H](C)[C@@H](O)[C@H](N)[C@@H]2O)C[C@@H]2O[C@](O)(C[C@@H](O)C[C@H]3O[C@@H]3/C=C/C(=O)O1)C[C@H](O)[C@H]2C(=O)O`, the Potency result in assay [1] and in assay [2] was “inactive” throughout.
On to `C[C@H]1C[C@H]2[C@@H]3CCC4=CC(=O)C=C[C@]4(C)[C@@]3(F)[C@@H](O)C[C@]2(C)[C@@]1(O)C(=O)COP(=O)(O)O`, for which the Potency entry in assay [1], in assay [2] and in assay [3] was “inactive” in each case.
On to `C[C@@H]1O[C@@H](O[C@@H]2[C@@H](O)[C@H](O[C@@H]3[C@@H](O)[C@@H](O)[C@H](O[C@H]4[C@H](OC(=O)[C@]56CCC(C)(C)C[C@H]5C5=CCC7[C@@]8(C)C[C@H](O)[C@H](O[C@@H]9O[C@H](C(=O)O)[C@@H](O)[C@H](O)[C@H]9O)[C@@](C)(CO)C8[C@H](O)C[C@@]7(C)[C@]5(C)CC6)OC[C@H](O)[C@@H]4O)O[C@H]3C)OC[C@H]2O)[C@H](O)[C@H](O)[C@H]1O` (stereo not given in full), for which the activity change, negative = thiol reactive in assay [1] was 319% [at 11.5 µM]. Besides, the activity, negative = inhibition in assay [2] was 0.798% [at 11.6 µM].
`COC1CC(OC2CCC3(C)C(=CCC4C3CCC3(C)C(C(C)O)CCC43O)C2)OC(C)C1OC1OC(C)C(OC2OC(COC3OC(COC4OC(CO)C(O)C(O)C4O)C(O)C(O)C3O)C(O)C(O)C2O)C(OC)C1O` (stereo not given): the activity change, negative = thiol reactive in assay [1] is 54% [at 11.5 µM]. In addition, the activity, negative = inhibition in assay [2] is 4.38% [at 11.6 µM].
The matching figures for `C[C@@H]1O[C@@H](O[C@H]2[C@H](OC(=O)[C@]34CCC(C)(C)C[C@H]3C3=CCC5[C@@]6(C)CC[C@H](O[C@@H]7O[C@H](CO[C@@H]8OC[C@H](O)[C@H](O)[C@H]8O)[C@@H](O)[C@H](O)[C@H]7O)C(C)(C)C6CC[C@@]5(C)[C@]3(C)C[C@H]4O)OC[C@@H](O)[C@@H]2O)[C@H](O)[C@H](O)[C@H]1O[C@@H]1OC[C@H](O)[C@H](O[C@@H]2OC[C@@H](O)[C@H](O)[C@H]2O)[C@H]1O` (stereo not given in full): 146% [at 11.5 µM] and -4.62% [at 11.6 µM].
For `COC(=O)C[C@@H]1C(C(=O)O)=CO[C@@H](O[C@@H]2O[C@H](CO)[C@@H](O)[C@H](O)[C@H]2O)/C1=C\COC(=O)/C=C\c1ccccc1`, the Potency entry in assay [1], in assay [2] and in assay [3] was “inactive” each time.
As for `COc1ccc(/C=C/C(=O)O[C@H]2[C@@H]3C=CO[C@@H](O[C@@H]4O[C@H](CO)[C@@H](O)[C@H](O)[C@H]4O)[C@@H]3[C@@]3(CO)O[C@@H]23)cc1O`, in assay [1], the Potency is 11.6 µM (active). Also, the Potency result in assay [2] and in assay [3] was “inactive” in each case.
Turning to `O=C(COc1ccc(Cl)cc1)NC1CCC(NC(=O)COc2ccc(Cl)cc2)CC1` (stereo not given), the Potency entry in assay [1], in assay [2] and in assay [3] was “inactive” throughout.
With `COc1ccc(C)c2sc(NC(=O)c3ccncc3)nc12`, the Potency entry in assay [1], in assay [2] and in assay [3] was “inactive” throughout.
Consider `CC(=O)OC[C@]12[C@H](OC(C)=O)C(=O)[C@@H]3[C@@H](OC(C)=O)[C@@]14O[C@@]3(C)COC(=O)c1cccnc1[C@@H](C)[C@H](C)C(=O)O[C@@H]([C@H](OC(C)=O)[C@@H]2OC(C)=O)[C@]4(C)O`, for which the Potency entry in assay [1], in assay [2] and in assay [3] was “inactive” in each case.
With `CC(=O)OCC(=O)O[C@@H]1[C@H]2[C@@H](OC(=O)c3ccccc3)[C@@H](C)C[C@]2(O)[C@H](OC(C)=O)C2(C)[C@H]3CC(C)(C)C(=O)[C@@H]3CC1(OC(C)=O)[C@@H]2OC(C)=O` (stereo not given in full), the Potency entry in assay [1], in assay [2] and in assay [3] was “inactive” each time.
On to `C/C=C1/[C@H](O[C@@H]2O[C@H](CO)[C@@H](O)[C@H](O)[C@H]2O)OC=C(C(=O)OC)[C@H]1CC(=O)O[C@@H]1O[C@H](CO)[C@@H](O)[C@H](O)[C@H]1O`, for which the Potency result in assay [1], in assay [2] and in assay [3] was “inactive” each time.
For the compound `Nc1nc(CC(=O)Nc2ccc(CCNCC(O)c3ccccc3)cc2)cs1` (stereo not given), the Potency entry in assay [1], in assay [2] and in assay [3] was “inactive” each time.
`CC1(C)C(=O)N2c3ccccc3[C@]3(CC(n4cnc5ccccc5c4=O)C(=O)O3)[C@H]2N1O` (stereo not given in full): the Potency result in assay [1], in assay [2] and in assay [3] was “inactive” each time.
Consider `C=C1[C@@H]2CC[C@@]3(C)[C@H](c4ccoc4)OC(=O)C[C@]13O[C@H]1CC(=O)C(C)(C)[C@H](CC(=O)OC)[C@]12C`, for which the Potency entry in assay [1], in assay [2] and in assay [3] was “inactive” in each case.
On to `COC(=O)C1(Cc2ccc(O)cc2)OC(=O)C(OC)=C1c1ccc(O)cc1` (stereo not given), for which the Potency result in assay [1], in assay [2] and in assay [3] was “inactive” throughout.
As for `COC(=O)c1cc(CN2CCN(C(=N)N)CC2)cc(C(=O)N2CCN(C(=O)c3ccc(C(=N)N)cc3)CC2)c1`, the Potency entry in assay [1], in assay [2] and in assay [3] was “inactive” each time.
As for `O=C(/C=C/c1ccc(O)cc1)OC[C@H]1O[C@@H](OC(=O)/C=C/c2ccccc2)[C@H](O)[C@@H](O)[C@@H]1O`, the Potency in assay [1] was 11.6 µM (active). Besides, the Potency entry in assay [2] and in assay [3] was “inactive” throughout.
Turning to `CC(=O)O[C@@H]1[C@@H](OC(=O)/C=C/c2ccccc2)[C@H](C)O[C@@H](O[C@H]2[C@@H]3C=CO[C@@H](O[C@@H]4O[C@H](CO)[C@@H](O)[C@H](O)[C@H]4O)[C@@H]3[C@@]3(CO)O[C@@H]23)[C@@H]1OC(C)=O`, the Potency result in assay [1], in assay [2] and in assay [3] was “inactive” each time.
